The list is not random: actives were taken first. Their share in the collection is about 2%.
Shn3 inh set2: reduction of Shn3 3'UTR firefly luciferase signal, primary screen, Schnurri-3 inhibitor project, cell-based, Clone20 osteoblasts, set 2; Clone20 osteoblast Shn3 3'UTR firefly luciferase, 24 h; inhibition, % at 12.5 µM; 360,000 tested, 0.52% active; AID 588674, 2011;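 active = mean inhibition of at least 75% with every replicate also reaching 75%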;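 also: 0% = median of neutral control wells and 100% = pilot-screen positive control compound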
LGR2 inh: inhibitors of bursicon-induced LGR2 CRE-luciferase signal, primary screen, cell-based, HEK293, CRE-luciferase reporter, bursicon stimulation; Drosophila bursicon receptor LGR2 (rickets); bursicon-stimulated, 4 h; inhibition, % at 9.99 µM; 380,000 tested, 0.35% active; AID 720647, 2013;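 active = drop in luminescence signal, shown as inhibition above about 50% in the replicate tests, limit read from the data, passing the limit was not always enough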;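 also: agonist challenge used bursicon conditioned medium at about half maximal strength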
KKLEB tox: cytotoxicity in KKLEB CF airway cells, primary screen, cytotoxicity control for CF NF-kB inhibitor project, cell-based, uHTS, fluorescence assay plates; activity change (cytotoxicity), % at 5 µM; 360,000 tested, 0.36% active; KKLEB CF airway cells viability, ATPlite luminescence, overnight; stronger effect = lower value; cells stimulated with P. aeruginosa culture filtrate;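 active = corrected activity change at or below -50% at 5 µM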
PAX8 inh HTS: inhibitors of PAX8-driven TPO luciferase reporter, primary screen, RMG-I cells, single concentration. SteadyGlo, 24 h. inhibition, % at 12.6 µM. 360,000 tested, 1.2% active. AID 652154, 2013;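 active = mean replicate inhibition at least 60% with every replicate also reaching 60%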;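 also: luciferase light reporting Pax8 driven TPO promoter activity; plate controls were median of neutral control wells for no effect and mitoxantrone controls for full effect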
EWS-Fli inh: EWS/Fli-driven NR0B1 reporter inhibitors, primary screen, A673 cells, NR0B1 luciferase, luminescence, MLPCN library; viability-normalised; inhibition, % at 12.6 µM; 350,000 tested, 0.67% active;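 active = mean inhibition of at least 50% after viability correction, with every replicate also passing that limit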;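 also: firefly luciferase signal divided by Alamar Blue viability fluorescence both relative to DMSO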
CF NFkB block: inhibitors of PAF-induced NF-kB signaling, primary screen, cell-based, GFP fluorescence, uHTS | AID 588850, 2011 | inhibition, % at 5 µM | 360,000 tested, 0.86% active | KKLEB NF-kB-GFP reporter, GFP fluorescence overnight;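 active = at least 50% inhibition at 5 µM, scaled per plate between neutral and stimulator controls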;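 also: PAF is a Pseudomonas aeruginosa culture filtrate used as stimulus; plate controls were PAF-stimulated DMSO wells for no effect and unstimulated DMSO wells for full effect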
Numbers without * were called inactive; u = inconclusive; x = no result shown.

SMILES | Shn3 inh set2 | LGR2 inh | KKLEB tox | PAX8 inh HTS | EWS-Fli inh | CF NFkB block
COc1ccc(C(=O)Nc2ccc3c(c2)C(=O)N(C)C[C@H](OC)[C@@H](C)CN(C(C)=O)[C@@H](C)CO3)cc1 | x | 9 | x | x | 2 | x
O=[N+]([O-])c1c(NCCCO)cc(Sc2ccc(Cl)cc2)c2nonc12 | 94* | 21 | 24 | -12 | x | -4
CC(C)CC#Cc1ccc2c(c1)O[C@@H](CN(C)Cc1ccc(F)cc1)[C@H](C)CN([C@@H](C)CO)S2(=O)=O | x | 17 | x | 28 | 31 | x
C[C@H]1CN([C@@H](C)CO)C(=O)Cc2cc(NC(=O)C3CC3)ccc2O[C@@H]1CN(C)C(=O)Nc1cccc2ccccc12 | x | 26 | x | 8 | -3 | x
N#Cc1c(-c2ccc(Br)cc2)cc(-c2cccnc2)nc1N | 5 | -8 | -13 | -22 | 6 | -5
C[C@H](O)C#Cc1ccc2c(c1)O[C@H](CN(C)CC1CCOCC1)[C@@H](C)CN([C@H](C)CO)S2(=O)=O | x | 16 | x | -1 | 8 | x
COCC(=O)N1CCC2(CC1)CN(Cc1cccc(OC)c1)[C@@H](CO)c1c2c2ccc(OC)cc2n1C | x | -11 | x | x | 10 | x
C/C(=N\Nc1ccc(C(=O)c2c(C)cc3ccccn23)cc1[N+](=O)[O-])c1ccc(O)cc1 | 57 | 15 | -62* | 2 | -33 | 69*
CO[C@@H]1CN(C)C(=O)c2ccc(NC(=O)c3ccc(F)cc3)cc2OC[C@H](C)N(C)C[C@@H]1C | x | -4 | x | -1 | 1 | x
O=C(C[C@@H]1CC[C@@H]2[C@H](COC[C@H](O)CN2Cc2nccs2)O1)NCc1ccc(-c2ccccc2)cc1 | x | -4 | x | 22 | -3 | x
C[N+](C)(CCOc1ccccc1)Cc1ccccc1 | -13 | x | 5 | 21 | 2 | -9
C[C@H]1CN([C@@H](C)CO)C(=O)c2cccc(NC(=O)Nc3ccc4c(c3)OCO4)c2O[C@@H]1CN(C)C(=O)NC1CCCCC1 | x | -32 | x | x | -11 | x
CCN1CCN(CCCNC(=O)c2ccc(/C=C3/Sc4ccccc4N(Cc4ccccc4F)C3=O)cc2)CC1 | -22 | 21 | -12 | -28 | 10 | 23
COc1ccc(C(CCNCc2ccc(F)cc2)c2ccc(F)cc2)cc1 (stereo unspecified) | 42 | 59* | -19 | -2 | 7 | 17
COc1cccc(S(=O)(=O)N2CCCCN3[C@H](CO)[C@H](c4ccc(C#CC(C)C)cc4)[C@@H]3C2)c1 | x | 15 | x | 71* | 4 | x
N#Cc1ccc(-c2ccc(C3[C@@H]4CN(C(=O)C5CCCC5)C[C@H]3N4)cc2)cc1 (stereo partly specified) | x | 6 | x | x | 3 | x
COc1cc2c(c(OC)c1OC)-c1ccc(OC)c(=O)cc1[C@@H](NC(C)=O)CC2 | -1 | -16 | 16 | 96* | 63* | 42
Cc1ccccc1C(=O)N1CCC(C(=O)N2CCN(c3ncccn3)CC2)CC1 | 7 | 11 | 4 | -2 | 3 | 9
C=CCN=c1scc(-c2ccco2)n1/N=C/c1ccc(O)c(O)c1O | 91* | -18 | -7 | 11 | -42 | 23
CC(=O)OCCNc1cc(Sc2nc3ccccc3[nH]2)c2nonc2c1[N+](=O)[O-] | 98* | u | -16 | -7 | x | 63*
CCNc1nc(N)c(C(=O)c2ccc(Cl)s2)s1 | -82 | x | 6 | -24 | x | 55*
Cc1ccc(-n2cc(-c3ccccc3)c3c(N4CCN(C)CC4)ncnc32)cc1 | 15 | -16 | -21 | -2 | -7 | 20
Cc1cnc(NC(=O)C2CC(=O)N(c3ccc4c(c3)OCCO4)C2)s1 (stereo unspecified) | 17 | 23 | 3 | -19 | -6 | 20
CN(C)c1cccc2c(S(=O)(=O)NCC3CCN(C(=O)C(=O)c4cc5ccccc5o4)CC3)cccc12 | x | 11 | x | 62* | 10 | x
C[C@H](CO)N1C[C@H](C)[C@H](CN(C)S(=O)(=O)c2ccc(Cl)cc2)OCCCC[C@H](C)Oc2ccc(NC(=O)Cc3ccccc3)cc2C1=O | x | -3 | x | u | 8 | x
SMILES | Shn3 inh set2 | LGR2 inh | KKLEB tox | PAX8 inh HTS | EWS-Fli inh | CF NFkB block
CC(C)(C)C(=O)NC(=S)NNC(=O)c1ccncc1 | 4 | -27 | -16 | 0 | -15 | -8
COc1ccc(-c2coc3c(C(=O)Nc4cc(OC)c(OC)c(OC)c4)cccc23)c(C)c1 | 82 | 58* | -38 | 36 | 20 | 24
O=C(N/N=C/c1cc(Br)c(O)c(Br)c1O)c1cccnc1 | 30 | 7 | 2 | 26 | 5 | 10
O=C(C[C@@H]1CC[C@H](NC(=O)Nc2ccc3c(c2)OCO3)[C@@H](CO)O1)NCc1ccc2c(c1)OCO2 | x | 24 | x | -2 | -25 | x
Cc1ccc(NC(=O)Nc2nnc(CSCCOc3ccc(Cl)cc3)s2)cc1 | 18 | x | 8 | 19 | 12 | 8
CO[C@H]1CN(C)C(=O)c2cc(NC(=O)C3CC3)ccc2OC[C@H](C)N(C(=O)c2ccccn2)C[C@H]1C | x | -13 | x | x | -1 | x
CCOc1ccc2c(CC)cc(=O)oc2c1OCC | 0 | -22 | 0 | 102* | -5 | -1
COc1ccc(Nc2ccc3c(c2)=NC2(CCCCC2)[N+]=3[O-])cc1 | -17 | x | -30 | 75* | x | 64*
CC(C)C(=O)N1CCN(c2ccc(NC(=O)COc3ccccc3[N+](=O)[O-])cc2)CC1 | 36 | 63* | -6 | 40 | -2 | 11
COc1ccc(CNCCC(c2ccc(F)cc2)c2ccc(OC)cc2)cc1 (stereo unspecified) | 47 | 10 | -7 | 19 | x | 10
COc1ccc2c3c(n(C)c2c1)[C@H](CO)N(Cc1cccc(F)c1)CC31CN(C)C1 | x | 1 | x | x | -7 | x
O=C(Nc1cccc(F)c1)N1CCCCN2[C@@H](CO)[C@@H](c3ccc(-c4ccccc4F)cc3)[C@@H]2C1 | x | 12 | x | 114* | 43 | x
Nc1ccc(-c2nc3ccc(N)cc3s2)cc1 | -1 | 53* | -6 | 40 | 49 | -34
CCc1ccc(/C=N/NC(=O)c2ccccn2)cc1 | x | 71* | -22 | -9 | 11 | -8

High-throughput results from PubChem BioAssay.
